In all, about 16,000 compounds went through this assay and about 75 (0.5%) were called active. Shown is part of a subset that was picked to be rich in actives. Values without a mark were called inactive. Rule as the data show it: active = inhibition above about 30%; inactive = the rest.
Molecular target: Protein phosphatase methylesterase 1 (Homo sapiens) (UniProt Q9Y570)
Experiment: Maybridge compound blocking human PME-1 (AID 2291)
Settings: recombinant PME-1, FP-Rh probe fluorescence polarization; at 9 µM; hits give high values

Chain of Protein phosphatase methylesterase 1 (Homo sapiens) (Q9Y570 whole entry, looked up): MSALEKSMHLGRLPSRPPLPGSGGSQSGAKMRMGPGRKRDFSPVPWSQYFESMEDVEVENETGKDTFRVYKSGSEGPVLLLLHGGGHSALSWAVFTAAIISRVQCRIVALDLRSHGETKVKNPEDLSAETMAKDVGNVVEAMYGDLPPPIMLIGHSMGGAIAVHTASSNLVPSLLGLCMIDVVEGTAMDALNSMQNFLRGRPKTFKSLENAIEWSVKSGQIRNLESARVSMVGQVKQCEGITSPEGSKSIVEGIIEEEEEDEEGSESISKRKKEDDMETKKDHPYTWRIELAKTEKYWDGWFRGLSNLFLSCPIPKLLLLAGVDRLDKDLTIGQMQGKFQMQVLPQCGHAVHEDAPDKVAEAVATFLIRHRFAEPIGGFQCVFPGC

Row | Structure (SMILES) | inhibition
1 | NNC(=O)CSc1nnc(-c2ccccc2)n1-c1ccccc1 | 3.4%
2 | COC(=O)c1cc(OC)c(OC)cc1NC(=O)CSc1ccc(Cl)cc1 | 5.14%
3 | CCOC(=O)c1cc(C)nc(Sc2ccccc2NC(=O)Nc2ccc(Cl)cc2)c1C#N | 25.2%
4 | O=c1[nH]/c(=C/c2ccc(OC(F)(F)F)cc2)c(=O)[nH]/c1=C/c1ccc(OC(F)(F)F)cc1 | -0.938%
5 | O=C(O)c1cnc(NCc2ccccc2)s1 | -5.43%
6 | CN1CCCCC(C2=C(Cl)C(=O)CCC2)C1=O (stereo not given) | 3.98%
7 | Clc1ccc(-c2csc(-c3cnccn3)n2)s1 | -1.61%
8 | O=C1CC(c2ccccc2)C(=O)N1Cc1cccs1 (stereo not given) | -0.212%
9 | Cc1nc(C(F)(F)F)ccc1C(=O)NC1CCCc2ccccc21 (stereo not given) | 1.46%
10 | Cn1c(S(=O)(=O)O)nc2ccccc21 | 3.94%
11 | CC1=C(C(=O)O)N2C(=O)[C@H](NC(=O)[C@@H](N)c3ccccc3)C2SC1 (stereo not given in full) | 0.953%
12 | CCCCc1ccc(-n2c(-c3ccc(F)cc3)coc2=O)cc1 | 2.07%
13 | CCOC(=O)NC(=O)/C(=C/NCc1cccs1)C(=O)OCC | 0.233%
14 | CCOC(=O)c1c(C)nn(-c2ncccc2NC(=O)Nc2cccc(Cl)c2Cl)c1C | 37.4% (active)
15 | O=C(Cc1cccc2ccccc12)NNC(=O)Nc1ccc(Cl)cc1 | -12.8%
16 | CCOc1cc(-c2cccs2)nc(N)n1 | 0.0895%
17 | CCOC(=O)/C(C#N)=C/N/S(C)=N/N=C/c1ccc(N(C)C)cc1 (stereo not given) | 4.21%
18 | Oc1ccccc1C=Nc1ccc(F)cc1 | -4.6%
19 | O=C(O)c1nccnc1C(=O)O | 5.09%
20 | O=S(=O)(Nc1ccc2[nH]ccc2c1)c1cccs1 | 3.17%
21 | O=C(Nc1ccccc1)O/N=C1/CCCc2occc21 | -1.78%
22 | COC(=O)c1sc(SC)c(-c2ccn[nH]2)c1C | 2.07%
23 | O=C(NNc1ccccc1C(F)(F)F)NS(=O)(=O)c1ccc(Cl)cc1 | 5.25%

Row | Structure (SMILES) | inhibition
24 | Cc1cc2nsnc2cc1Cl | 0.257%
25 | NC(=O)C1CCN(CC(O)CSc2ccc(F)cc2)CC1 (stereo not given) | 0.714%
26 | Cc1cc2nc(C)c(C)nc2cc1C | -1.82%
27 | CCOC(=O)/C(C#N)=C/N=C(N/N=C/c1cccs1)SC | -1.55%
28 | O=C(NC(=S)Nc1nc(-c2ccc(Cl)cc2)cs1)C1CC1 | -13.9%
29 | O=S(=O)(Oc1cccc(C(F)(F)F)c1)c1cc(S(=O)(=O)c2ccccc2)cs1 | -3.1%
30 | NC(=O)c1ccc(-c2csnn2)cc1 | 4.57%
31 | Cc1nc(-c2nnc(SCC(=O)c3ccc(F)cc3)n2C)cs1 | 3.93%
32 | O=C1c2cc(S(=O)(=O)Oc3ccccc3)ccc2-c2ccc(S(=O)(=O)Oc3ccccc3)cc21 | 5.56%
33 | CC1=CC(=O)C(CCC2=CC(=O)C(C)=CC2=O)=CC1=O | -5.46%
34 | NC(=S)N/N=C\Cc1nnnn1-c1ccc(Cl)cc1 | 1.94%
35 | NNC(=O)c1cc2ccccc2s1 | 7.18%
36 | O=C(Nc1ccccc1)N1CCN(c2ncnc3sccc23)CC1 | 1.02%
37 | CCCCC#Cc1cncc(C(=O)NNC(=O)Nc2ccc(Cl)cc2)c1 | 2.26%
38 | CSc1nc(N)nc2nc[nH]c12 | -1.11%
39 | COc1ccc(CCN=C(C)c2cc(Cl)cc(Cl)c2O)cc1OC | 0.059%
40 | CC(=O)OC1=CCC2C3CC[C@@]4(C)CC(OC(C)=O)CCC4(C)C3C(OC(C)=O)CC12C (stereo not given in full) | -6.54%
41 | O=C(Nc1cc2ccccc2s1)N1CCN(Cc2c(F)cccc2Cl)CC1 | 0.279%
42 | CC(=O)Nc1ccc(C)cc1N=Cc1ccncc1 | 2.67%
43 | COc1ccc(COCC(O)CN2CCC(C(N)=O)CC2)cc1 (stereo not given) | 1.38%
44 | Cn1c(=O)c(C#N)cn(-c2ccccc2)c1=O | 2.81%
45 | Cn1/c(=N\N=C2CCCCC2)sc2ccccc21 | 24.3%
